# According to PubChem BioAssay AID652039 (The Scripps Research Institute Molecular Screening Center, 2013):
# About 3,300 (0.89%) of roughly 370,000 compounds were called active.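 Rule for the calls: active = activation above the mean of all tested compounds plus 3 SD, computed per campaign excluding outliers beyond control limits (cut at about 13% in these data); inactive = the rest.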 The entries come from a sample that favours actives as a whole.
# Target: Kallikrein-7 (Homo sapiens) (UniProt P49862)
# Sequence (P49862 whole entry, looked up): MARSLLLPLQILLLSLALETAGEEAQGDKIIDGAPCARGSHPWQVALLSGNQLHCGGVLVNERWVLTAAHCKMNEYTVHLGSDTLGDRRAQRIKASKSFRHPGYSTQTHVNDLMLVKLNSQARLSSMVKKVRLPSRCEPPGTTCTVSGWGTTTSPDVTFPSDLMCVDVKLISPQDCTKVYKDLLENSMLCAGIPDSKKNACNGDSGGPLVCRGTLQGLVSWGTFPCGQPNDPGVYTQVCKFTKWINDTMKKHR
# Assay: proKLK7 zymogen activators, primary screen, biochemical, fluorescence intensity (AID 652039)
# Conditions: purified proKLK7, EDANS-DABCYL substrate fluorescence; at 7 µM; stronger effect = higher value; 100% is mature enzyme control, 0% vehicle
row,Structure (SMILES),activation
1,COc1ccc(-c2ccnc(SCC(=O)N3CCOCC3)n2)cc1,0.01% (inactive)
2,Cc1ccc(CCNC(=O)c2ccc3nc4ccccc4c(=O)n3c2)cc1,-5.82% (inactive)
3,COc1cccc(NC(=O)CN(C)C(=O)c2ccccc2CCc2ccccc2)c1,0.07% (inactive)
4,Cc1cc(C)cc(NC(=O)N2CCC(N(C)CCC(C)C)CC2)c1,-0.07% (inactive)
5,C[C@H](C(=O)N(C)c1ccccc1)[C@@H](O)c1ccc2ccccc2c1,-0.85% (inactive)
6,COc1ccc(CCNC(=O)COC(=O)c2cc(=O)c3ccccc3o2)cc1,0.13% (inactive)
7,Cc1ccc(CCn2c3c(c4ccccc42)CN(C)CC3)cn1,-0.24% (inactive)
8,CC(C)(C)OC(=O)NCc1cc(F)ccc1/C=C/S(=O)(=O)NCCc1ccccc1,0.29% (inactive)
9,O=C(O)c1ccc2c(c1)C(=O)N(c1ccc(/C=C/C(=O)c3ccccc3)cc1)C2=O,108% (active)
10,Cc1cc(C(=O)OCC(=O)Nc2nccs2)c2ccccc2n1,-2.12% (inactive)
11,O=C(CSc1nnc(-c2ccccn2)n1-c1ccc(Cl)cc1)Nc1ccccc1-c1ccccc1,0.1% (inactive)
12,COc1ccc(-c2cc(-c3nnc(SCC(=O)Nc4cccc5ccccc45)n3N)[nH]n2)cc1,0.07% (inactive)
13,CN1C[C@]2(C=C3CCCCC3n3c(=O)n(-c4ccccc4)c(=O)n32)N=C1NC(=O)c1ccccc1 (some centres undefined),0.02% (inactive)
14,COc1ccc(-n2c(SCC(=O)OC(C)C)nnc2-c2ccccn2)cc1,-0.5% (inactive)
15,COC(=O)[C@]12C[C@H](CC(=O)NCC34CC5CC(CC(C5)C3)C4)C(=O)N(Cc3ccc(Cl)cc3Cl)C1=C[C@H](COCc1ccccc1)O[C@@H]2C,-0.26% (inactive)
16,O=C(N1CCOCC1)N1CC[C@H]2[C@H](CCCN2Cc2ccc(F)cc2)C1,0.18% (inactive)
17,CN(CCO)c1cccc2c1S(=O)(=O)N(Cc1cn(Cc3ccc(C(F)(F)F)cc3)nn1)Cc1ccccc1O2,1.21% (inactive)
18,CC1CCN(c2oc(-c3ccccc3F)nc2C#N)CC1,-0.12% (inactive)
19,CCOC(=O)c1cccc(NC(=O)CN(C)S(=O)(=O)c2ccc(-c3cocn3)s2)c1,-0.02% (inactive)
20,O=C1c2ccccc2NC(c2ccccc2O)N1NS(=O)(=O)c1ccccc1 (centres undefined),6.73% (inactive)

row,Structure (SMILES),activation
1,CN(CC(=O)NCCc1ccccn1)S(=O)(=O)c1ccc(Cl)cc1,0.31% (inactive)
2,CCOC(=O)[C@]12CCCC=C1N(CCCOC)C(=O)[C@@H]2CC(=O)N1CCOCC1,0.35% (inactive)
3,O=C(/C=C/c1cn(-c2ccccc2)nc1-c1ccc2c(c1)OCCO2)NCCCN1CCOCC1,-1.99% (inactive)
4,CCCCOCCCNC(=O)C[C@H]1C[C@@]2(C(=O)OC)C(=C[C@H](C(C)(C)C)O[C@@H]2C)N(CCc2ccc(OC)c(OC)c2)C1=O,-0.83% (inactive)
5,CCCCc1nc(NCc2ccccc2)c(C#N)c2c1CCCC2,-0.04% (inactive)
6,CCCCCC(=O)Nc1ccc(-c2cn3cccnc3n2)cc1,52.5% (active)
7,COc1cc(/C=N\NC(=O)c2nonc2N)c(OC)cc1Br,163% (active)
8,Cc1ccc(C(=O)c2coc3ccc(O)c(CN(C)C)c23)cc1,0.08% (inactive)
9,COC(=O)c1ccccc1Oc1c(F)c(F)nc(N2CCOCC2)c1F,0.34% (inactive)
10,CC(C)(C)Nc1c(-c2cccs2)nc2ccccn12,27% (active)
11,O=C(NCc1cccs1)C1CCN(S(=O)(=O)c2ccccc2[N+](=O)[O-])CC1,0.23% (inactive)
12,CCCNC(=O)Nc1ccc2c(c1)C(=O)N(C)[C@H]1CC[C@H](CC(=O)NCC3CCCCC3)O[C@@H]1CO2,0.14% (inactive)
13,O=C(O)c1cccnc1Sc1ncnc2sc3c(c12)CCC3,12.7% (active)
14,Cc1ccc(NC(=O)CN(C)C(=O)COC(=O)c2nccnc2N)cc1,8.05% (inactive)
15,CC1C(=O)C(C)C(c2ccc(O)cc2)NC1c1ccc(O)cc1 (centres undefined),0.15% (inactive)
16,COc1ccc(C2=CC(c3cccc(OC)c3)n3nnnc3N2)cc1 (centres undefined),42.3% (active)
17,COCCCn1c(-c2cccs2)nc2nc3ccccc3nc21,22.9% (active)
18,CCCn1nc2cc(C(=O)NCc3ccccc3)ccc2c1OCC,9.49% (inactive)
19,CN(C)Cc1c(O)ccc2occ(C(O)c3ccccc3)c12 (centres undefined),-0.59% (inactive)
20,Cc1cccn2c(=O)c3cc(C#N)c(=O)n(CCCN4CCOCC4)c3nc12,39.9% (active)

row,Structure (SMILES),activation
1,CC(=O)Nc1cc2ccc(OC(C)=O)cc2oc1=O,383% (active)
2,CCN1CCN(C(=O)c2cc3cc4ccc(OC)cc4nc3s2)CC1,68.7% (active)
3,CN1C(C(=O)NCc2ccco2)CC2Cn3c(nc4ccccc43)C21 (centres undefined),0.06% (inactive)
4,CC1CCN(C(=O)Cn2cc(C(=O)c3ccco3)c3ccccc32)CC1,0.78% (inactive)
5,Cc1ccc(NC(=O)Nc2cc(C)nn2-c2ccccc2)cc1,0.53% (inactive)
6,CNc1cncc(-c2ccc(NS(C)(=O)=O)cc2)n1,128% (active)
7,COC(=O)[C@@]12CCCCC3=C1N(CCC3)C(=O)[C@H]2CC(=O)NCc1cccc2ccccc12,0.65% (inactive)
8,CCOCc1nnc(NC(=O)CCS(=O)(=O)Cc2ccccc2)s1,0.26% (inactive)
9,CNc1nc(SC)nc(N(C#N)CC(=O)OC)n1,-0.23% (inactive)
10,N#Cc1ccc(OC[C@@H](O)CN2CCC(C(O)(c3ccccc3)c3ccccc3)CC2)c(F)c1,0.5% (inactive)
11,CC(C)CNc1cccc2c1S(=O)(=O)N(Cc1cn(Cc3ccccc3C(F)(F)F)nn1)Cc1ccccc1O2,-7.19% (inactive)
12,C=CCCC(=O)Nc1nc(C)c(-c2csc(Nc3ccc(Cl)cc3)n2)s1,-1.66% (inactive)
13,Cc1ccc(C2=CCN(C)C(=O)N2c2ccc(Cl)cc2)cc1,0.11% (inactive)
14,Cc1cc(NS(=O)(=O)c2ccc(NC(=O)CSc3nnc(-c4ccc(C(C)(C)C)cc4)n3Cc3ccco3)cc2)nc(C)n1,0.49% (inactive)
15,CC(CCN1CCC(C(O)(c2ccccc2)c2ccccc2)CC1)Oc1ccc(C(F)(F)F)cc1 (centres undefined),-0.17% (inactive)
16,CCC(c1nnnn1Cc1ccco1)N(CCc1ccccc1)Cc1cc2ccc(OC)cc2[nH]c1=O (centres undefined),21.6% (active)
17,COC(=O)C1CN(Cc2cn(Cc3ccc(F)cc3)nn2)CCS(=O)(=O)N1Cc1ccc(Cl)cc1 (centres undefined),-0.37% (inactive)
18,Cc1nc2ccccn2c(=O)c1NC(=O)c1cccs1,0.03% (inactive)
19,COc1ccc(-c2cc(C(F)(F)F)nc(S(C)(=O)=O)n2)cc1OC,15.4% (active)
